Only some compounds are listed: those with a hit (about 2.4% of all), similar ones and a draw of the others.
D2 PAM-1: positively modulates the human D2 dopamine receptor allosterically; P14416; HEK293 T-REx D2, calcium flux, EC20 dopamine potentiation; potentiation, % at 10 µM; AID 485347; 340,000 tested, 0.34% active;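 active means potentiation over 3 SD above the plate norm, cut at about 30% in these data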; further: 0% is about no effect
Target sequence (P14416 whole entry, looked up): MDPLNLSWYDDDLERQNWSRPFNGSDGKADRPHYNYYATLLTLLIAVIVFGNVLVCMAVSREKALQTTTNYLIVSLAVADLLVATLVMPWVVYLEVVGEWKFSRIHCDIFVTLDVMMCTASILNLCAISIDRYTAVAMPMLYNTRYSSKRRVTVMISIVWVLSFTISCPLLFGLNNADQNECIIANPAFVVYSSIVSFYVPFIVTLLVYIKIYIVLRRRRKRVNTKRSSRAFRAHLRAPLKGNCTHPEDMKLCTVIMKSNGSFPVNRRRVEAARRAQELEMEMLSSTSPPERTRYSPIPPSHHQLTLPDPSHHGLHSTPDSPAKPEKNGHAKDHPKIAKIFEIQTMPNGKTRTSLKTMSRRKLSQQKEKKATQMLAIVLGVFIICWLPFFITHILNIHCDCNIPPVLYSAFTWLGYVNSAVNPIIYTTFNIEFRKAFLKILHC
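Potentiation of an EC20 dopamine calcium response measured kinetically over 180 s, after a preceding 180 s compound-only read flagging agonists. Cells: inducible Hek293 Trex D2 line, 4000/well, cultured overnight at 30 C before dye loading.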
D2 ag-1: activates the human D2 dopamine receptor; P14416; DiscoveRx PathHunter D2 beta-arrestin, luminescence, 90 min; 100% = 57 uM dopamine signal; activation, % (no concentration beside the values); 360,000 tested, 0.084% active; in the data active means activation above about 40%; inconclusive means between about 15% and that limit
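Agonist mode: compounds alone added to overnight-plated D2 PathHunter cells for 90 min at 37 C, with 57 uM final dopamine (EC100) defining full response. Beta-arrestin recruitment detected by chemiluminescent reagent, read after 1 h at ambient temperature.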
D2 ag-2: activates the human D2 dopamine receptor; 340,000 tested, 0.53% active; HEK293 T-REx D2 cells, calcium flux agonist mode; activation, % at 2 µM; P14416;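 active means activation over 3 SD above normal in the single-dose calcium agonist read, cut at about 30% in these data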; further: 0% is about no effect
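Agonism scored from kinetic calcium signal (1 read/sec, 180 s) following compound pin transfer, after a 10 s baseline. Cells: HEK293 Trex line expressing inducible D2 receptor coupled to calcium, dye-loaded after overnight culture at 30 C.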
D2 antagonist: antagonizes the human D2 dopamine receptor; 340,000 tested, 2% active; AID 485344; P14416; inhibition, % at 10 µM; HEK293 TREx D2 cells, calcium flux, dopamine EC80; in the data active means inhibition above about 30%; inactive means below that, where a call was filed; further: 0% is about no effect
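Dopamine at EC80 is the agonist stimulus; test compounds precede it by 180 s. Calcium flux read kinetically in a force-coupled, inducible HEK293 T-REx D2 cell line.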
D2 PAM-2: human D2 receptor positive allosteric modulation. potentiation, % (test concentration not listed). AID 624464. 360,000 tested, 0.23% active. DiscoveRx D2 beta-arrestin cells, luminescence, 90 min; 100% = 57 uM dopamine signal. P14416; in the data active means potentiation above about 50%; inconclusive means mostly about 30% to 49%
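D2 cells co-treated with compound plus 50 nM dopamine (EC20) for 90 min at 37 deg C to detect potentiation. Beta-arrestin recruitment was read as enzyme-fragment luminescence after 1 h at ambient temperature. Full response was set by 57 uM dopamine.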
* hit, by the source's call; u = inconclusive; x = no result shown; ! = not confirmed by another sample.

SMILES	D2 PAM-1	D2 ag-1	D2 ag-2	D2 antagonist	D2 PAM-2
COc1ccc(CCNS(=O)(=O)c2ccc(C3CNC(=O)C3)cc2)cc1OC (stereo not drawn)	x	0	x	x	3
Cc1oc(-c2cccs2)nc1CN1CCC(CO)(CCOc2ccccc2)CC1	-8	-4	-1	54*	-29
O=C(CSc1ccccn1)Nc1nonc1[N+](=O)[O-]	7	63*	2	-15	-8
N/C(=N\OC(=O)c1ccc(Cl)c(Cl)c1)c1ccccn1	-4	11	0	-1	82*
COc1cc(/C=C2\SC(=Nc3ccc(O)cc3)NC2=O)cc(OC)c1O	-11	0	47*	9	8
Cc1cc(N2CCN(Cc3nc(-c4ccc(F)cc4)oc3C)CC2)cc(C)n1	-1	-3	0	18	-10
Cc1sc2nc(CSC(C)C(=O)NC3(C#N)CCCCC3)[nH]c(=O)c2c1C (stereo not drawn)	-6	-7	0	38*	-28
COc1ccccc1NC(=O)Nc1nc(CC(=O)Nc2cccc(F)c2)cs1	19	7	-1	-20	-13
O=C(CCCSCCCC(=O)NN=Cc1ccccc1)NN=Cc1ccccc1	x	5	x	x	-7
CC1CCN(CCCOc2ccc(Cl)cc2Br)CC1	-26	-5	0	34*	-29
CC(C)CC(NS(=O)(=O)c1ccccc1)C(=O)O (stereo not drawn)	-6	-4	0	-1	-14
CC(C)c1cccc(OCCN2CCCC2)c1	-23	6	1	71*	-23
O=C1c2ccccc2S(=O)(=O)c2cc(C(=O)N(c3ccccn3)c3ccccn3)ccc21	17	6	37*	22	u
O=C(NCCN1CCN(c2ccccc2F)CC1)C1CCCN(S(=O)(=O)c2cnc[nH]2)C1 (stereo not drawn)	12	15	-1	20	67*
Cc1cc(C)cc(NC(=O)CN2CCN(c3ccccn3)CC2)c1	12	2	3	16	-25
CN(C)CCCNc1nc2sc3c(c2c(=O)n1CCc1ccccc1)CCCCC3	7	-9	2	27	-24
COc1ccc(N=Cc2ccccc2O)cc1	x	-2	x	x	-2
O=C1c2ccccc2C(Nc2ccc(S(=O)(=O)N3CCCCCC3)cc2)N1c1ccccn1 (stereo not drawn)	-9	-3	-1	20	-7
COc1cccc(CNc2ccc([N+](=O)[O-])cc2C)c1	0	-4	-1	-7	-28
COc1cc(NC(=O)Cn2ccc3ccccc3c2=O)cc(OC)c1OC	16	x	x	x	x
O/C=c1\ccc2cccc3nc(C(F)(F)F)nc1c23	-1	4	3	-20	15
COc1ccc(F)cc1C(=O)C1CCCN(Cc2ccc(Oc3ncccn3)cc2)C1 (stereo not drawn)	-20	-4	0	49*	-20
CCOC(=O)c1[nH]c2ccc(OCC)cc2c1NC(=O)CN1CCN(c2ccccn2)CC1	-5	-3	1	36*	15
Cc1cc(NC(=O)CSc2nnc(-c3ccccc3)c(-c3ccccc3)n2)no1	-7	1	-1	80*	-2
Clc1ccc(/C=C\c2nccc3c2[nH]c2ccccc23)cc1	-40	1	0	66*	-29
SMILES	D2 PAM-1	D2 ag-1	D2 ag-2	D2 antagonist	D2 PAM-2
O=C(Nc1cccc2c1CCCC2)c1cc([N+](=O)[O-])cc([N+](=O)[O-])c1	-5	9	-3	6	62*
O=C(N/N=C/C(Br)=C/c1ccccc1)c1ccncc1	-1	-1	0	12	-25
COc1ccc(NC(=O)CN2CCN(C(=O)c3ccco3)CC2)c(OC)c1	-9	10	39*	-9	4
Cc1cc(NC(=O)c2ccc3c(c2)C(=O)N(C2CCCCC2)C3=O)no1	-5	-1	0	56*	0
CN(C)CCCn1c(SCC(=O)Nc2sc3c(c2C#N)CCCC3)nnc1-c1ccncc1	-4	0	0	39*	-15
COc1ccc(CNS(=O)(=O)c2cc3c(cc2C)n(C)c(=O)c(=O)n3C)cc1	-2	x	0	x	x
CC(C)C(=O)Nc1ccc(Oc2ccc3c(c2)C(=O)NC3=O)cc1	15	3	-2	-4	2
COc1ccc(OC)c(NC(=O)C2(C)CCN2Cc2ccc(SC)cc2)c1 (stereo not drawn)	x	4	x	x	-7
O=C(CCc1ccc(Oc2cc([N+](=O)[O-])cc([N+](=O)[O-])c2)cc1)NC1CCCC1	-4	u	0	5	3
